Values joined by “and” are separate entries in the source; they are usually repeats but may differ in a detail not shown here. Equal values may be shown once. Out of some 360,000 compounds screened, about 1,400 (0.39%) were called active. The list comes from a sample in which actives are over-represented; it also holds similar structures and randomly drawn compounds. Unmarked numbers belong to inactive results.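 How the source made its calls: active means activation above its plate's cutoff, the mean activation of sample wells plus 3 SD; inactive means the rest.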

Muscarinic acetylcholine receptor M4 (Homo sapiens), sequence (P08173 whole entry, looked up): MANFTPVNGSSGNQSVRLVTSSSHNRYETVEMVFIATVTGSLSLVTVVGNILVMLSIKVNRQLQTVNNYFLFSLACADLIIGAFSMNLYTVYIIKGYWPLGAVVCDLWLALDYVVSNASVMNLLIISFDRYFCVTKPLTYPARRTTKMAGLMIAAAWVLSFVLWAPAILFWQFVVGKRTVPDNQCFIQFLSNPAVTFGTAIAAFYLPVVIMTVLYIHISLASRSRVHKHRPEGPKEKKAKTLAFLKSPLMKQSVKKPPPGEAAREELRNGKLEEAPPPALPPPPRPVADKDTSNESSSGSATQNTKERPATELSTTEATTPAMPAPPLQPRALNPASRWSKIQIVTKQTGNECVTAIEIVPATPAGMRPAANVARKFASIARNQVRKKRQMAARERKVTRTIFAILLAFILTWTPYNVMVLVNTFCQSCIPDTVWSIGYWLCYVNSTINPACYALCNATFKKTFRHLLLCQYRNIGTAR

The assay has as its target Muscarinic acetylcholine receptor M4 (Homo sapiens) (UniProt P08173). Description: CHRM4 PAMs potentiating acetylcholine calcium signal – CHO-K1 cells, Fluo-8 calcium fluorescence, primary screen (AID 624126). The following applies: CHO-K1 hM4/Gqi5, Fluo-8 calcium fluorescence, ACh EC20; at 3 µM; stronger effect = higher value; 0% = ACh EC20, 100% = maximal ACh.
In the case of `CCc1ccccc1OCC(=O)Nc1nnc(C2CC2)s1`, the activation is 2.68%.
In the case of `Cn1c(SCC(=O)c2ccc(F)cc2)nnc1-c1ccccn1`, the activation was -3.85%.
For `CC(C)CCN1C(=O)c2ccc(C(=O)Nc3cccc(S(N)(=O)=O)c3)cc2C1=O`, the activation was 23.1% (active).
Then `CC1CN(CCOc2ccccc2[N+](=O)[O-])CC(C)O1` (stereo not drawn), with 1.64%; and `O=C1C=C(c2ccc(Cl)cc2)C(=O)N1Nc1ccccc1`, with -7.82%.
With `COc1ccc2nc(C)cc(Nc3cccc(C(=O)O)c3)c2c1`, the activation is -1.48%.
Then `CC(Sc1ncnc2c1cnn2-c1ccccc1)C(=O)Nc1ccc(N2CCOCC2)cc1` (stereo not drawn), with 23.6% (active).
Turning to `Cn1nnc(NC(=S)NC(=O)c2ccccc2)n1`, the activation is 22.4%.
As to `CCc1cc(C(=O)Nc2nnc(C3CC3)s2)sc1C`, the activation was 6.5%.
Consider `COc1cc(CCC(=O)OCC(=O)Nc2cccc(S(N)(=O)=O)c2)cc(OC)c1OC`, for which the activation is 1.58%.
Take `COc1ccc2c(-c3ccccc3)cc(SCC(=O)N(C)C3CCS(=O)(=O)C3)nc2c1` (stereo not drawn): the activation is -1.12%.
Then `CCOc1ccc(NC(=O)CSc2nc3ccccc3c(=O)n2Cc2cccs2)cc1`, with -2.3%; and `Cc1cc(=O)[nH]c(N/N=C/c2ccc3c(c2)OCCO3)n1`, with 31.5% (active); and `COc1ccc(C(C(=O)NCC2CCCO2)N(C(=O)Cn2nnc3ccccc32)c2ccc(NC(C)=O)cc2)cc1OC` (stereo not drawn), with 6.34%.
In the case of `NCC(=O)c1cccc2ccc[n+]([O-])c12`, the activation is 17.3% (active).
Take `O=C(NCc1ccccc1Cl)C(=O)NCC1CCCN1S(=O)(=O)c1cccs1` (stereo not drawn): the activation was -2.08%.
Then `CC(C)c1cccc(C(C)C)c1Nc1cn[nH]c1`, with 28.5% (active).
`COc1ccc(C(=O)N/N=C2\CCS(=O)(=O)c3ccc(F)cc32)cc1OC`: the activation was 2.71%.
For `COc1ccc(-c2oc3ncn(Cc4ccco4)c(=N)c3c2-c2ccc(OC)cc2)cc1`, the activation is -6.61%.
As to `CC(=O)c1sc(N)nc1C`, the activation was 3.44% and -1.75%.
Take `Cc1c(-c2cccc(Cl)c2)nc2ccccc2c1C(=O)OCC(=O)N(C)C1CCS(=O)(=O)C1` (stereo not drawn): the activation is 22.5% (active).
Consider `COc1ccc(/C=C/C(=O)N2CCCC2)cc1OC`, for which the activation was 31.3% (active).
For the molecule `CCOC(=O)c1sc(NC(=O)C2CSC3(C)CCC(=O)N23)nc1C` (stereo not drawn), the activation was 2.06%.
With `O=C(NCCCn1ccnc1)/C(=C\c1ccccc1F)NC(=O)c1ccccc1`, the activation was -3.09%.
As to `CCCC[C@@H]1CN=C(N)N1CCc1cc(C(F)(F)F)cc(C(F)(F)F)c1`, the activation was -12.2%.
On to `CCOC(=O)c1c(NC(=O)C2CC=CCC2C(=O)O)sc(C)c1CC` (stereo not drawn), for which the activation was 0.65%.
Then `COCCn1c(SCC(=O)N2CCCCCC2)nc2c(c1=O)SCC2`, with 28% (active); and `Cc1cccc(N(C)C(=O)c2cc(S(=O)(=O)N3CCCCC3)c[nH]2)c1`, with -3.91%.
Then `CC[C@]1(O)CC2CN(CCc3c([nH]c4ccccc34)[C@@](C(=O)OC)(c3cc4c(cc3OC)N(C=O)[C@H]3[C@@](O)(C(=O)OC)[C@H](OC(C)=O)[C@]5(CC)C=CCN6CC[C@]43[C@@H]65)C2)C1` (stereo partly drawn), with -0.6%; and `CCC/C(C)=N\Nc1nc2c(c(=O)n(C)c(=O)n2C)n1C`, with -1.33%; and `Cc1cnc(C(=O)N2CCCC(N3CCN(c4ccccc4F)CC3)C2)cn1` (stereo not drawn), with 6.32%.
Take `Cc1ccc2nc(-c3ccncc3)cc(C(=O)Nc3ccncc3)c2c1`: the activation is 20.7% (active).
As for `Cc1nc(N)sc1N=Nc1c(C)n(C)n(-c2ccccc2)c1=O`, the activation was 3.22%.
`Cn1cnc2c1c(=O)n(Cc1ccccc1C#N)c(=O)n2C`: the activation was 1.16%.
Then `CN(CC(=O)Nc1c(Cl)cccc1Cl)C(=O)c1ccncc1`, with 0.17%; and `CC1CCN(C(=O)c2ccc3c(=O)n4c(nc3c2)CCCCC4)CC1`, with 14.7% (active); and `Cc1ccc(C(C(=O)NCc2ccco2)N(CC2CCCO2)C(=O)Cn2nnc3ccccc32)cc1` (stereo not drawn), with 4.26%.
As for `Cc1cc2c(cc1C)[n+](C)cn2CC(O)COCC1CC=CCC1` (stereo not drawn), the activation is 4.04%.
Consider `CCOC(=O)c1cnc2ccc(F)cc2c1Nc1ccc2c(c1)OCCO2`, for which the activation is 27.1% (active).
Then `O=C(NCCOc1ccccc1)N1[C@H]2CC[C@@H]1C=C(c1ccc(F)cc1OCc1ccccc1)C2`, with -2.49%.
With `CCn1c(SCC(=O)NC2CC2)nnc1-c1ccccn1`, the activation was -4.53%.
Take `O=c1c2ccccc2nc2n1C1(CCCCC1)Cc1ccccc1-2`: the activation is 21.2% (active).
In the case of `CCOC(=O)C1CCN(C(=O)/C=C/c2cc(OC)c(OC)c(OC)c2)CC1`, the activation was 0.77%.
For `CC(C)(C(=O)N1CCC1(C)C(=O)NS(=O)(=O)c1ccc(Br)cc1)c1ccccc1` (stereo not drawn), the activation was 1.17%.
Consider `CC(NC(=O)COc1ccccc1)C(=O)NC1=NCCS1` (stereo not drawn), for which the activation was 8.32%.
For the molecule `COCCCNC(=O)Cn1cc(/C=C(\C#N)C(=O)N2CCN(c3ccccc3)CC2)c2ccccc21`, the activation was 6.26%.
`O=C(NCc1ccncc1)NC12CC3CC(CC(C3)C1)C2`: the activation is 21.2% (active).
As for `CCCCN1C(=O)c2ccc(C(=O)Nc3ccc(S(=O)(=O)N(C)C)cc3)cc2C1=O`, the activation is -10.2%.
Take `Cc1sc2ncnc(N3CCC(C(=O)Nc4nc5ccc(Cl)cc5s4)CC3)c2c1C`: the activation was 7.24%.
`CC1CN(CCCOc2ccccc2-c2ccccc2)CC(C)O1` (stereo not drawn): the activation is -4.17%.
Turning to `CCN1CCC2(CCN(Cc3cn[nH]c3-c3ccc(OC)c(F)c3)C2)C1` (stereo not drawn), the activation was 16.5%.
Regarding `CC(NS(=O)(=O)c1ccc(OCC(=O)N2CCCC2)cc1)c1ccccc1` (stereo not drawn), the activation was 1.05%.
Take `Cc1c(C(=O)NNC(=O)c2ccncc2)oc2ccccc12`: the activation is 5.49%.
Turning to `CSc1nc(C)cc(SC(C(C)=O)C(=O)Nc2ccccc2)n1` (stereo not drawn), the activation was 22.6% (active).
Then `O=C(NC1CCCCC1)C1CCCN(S(=O)(=O)c2ccc(Br)s2)C1` (stereo not drawn), with -0.65%.
Turning to `Cc1ccc(-n2ncc3c(Nc4cccc(C(=O)O)c4)ncnc32)cc1`, the activation was 29.6% (active).
Take `O=C(O)CCS(=O)(=O)c1ccc(-c2ccccc2)cc1`: the activation is 20.7% (active).
For `Cn1c2ccccc2c(=O)c2c(=O)n(Cc3ccco3)c(COc3ccccc3)nc21`, the activation was 21.8% (active).
With `Cc1ccccc1NC(=O)NC1(C(=O)N2CCCC2)CCCCC1`, the activation is 9.77%.
With `CC(=O)Oc1ccc(NC(=O)CCC2CCCCC2)c(C(=O)O)c1`, the activation was 4.74%.
`O=C1NC[C@@H](c2ccccc2)OC(=O)[C@H](Cc2ccc(F)cc2)CC/C=C/C[C@H]1CC(=O)N(CCO)Cc1ccccc1`: the activation was -11.5%.
In the case of `O=C(Nc1cc(F)ccc1F)c1ccc2c(=O)n3c(nc2c1)CCC3`, the activation was 3.59%.
Regarding `C/C(=N\NC(=O)c1cccc([N+](=O)[O-])c1)c1cccnc1`, the activation is 1.53%.
In the case of `Cc1cc(NC(=O)C(C)SCC(=O)Nc2cccc(S(=O)(=O)N3CCCCCC3)c2)no1` (stereo not drawn), the activation was -6.44%.
For the molecule `O=C(CCN1C(=O)c2ccccc2C1=O)NCCCn1ccnc1`, the activation was 8.67%.
Regarding `CC(C)(C)C(=O)CN1C2=NCCN2c2ccccc21`, the activation was -8.44%.
Then `CC(Oc1ccccc1)C(=O)Nc1c2c(nn1-c1ccccc1)CS(=O)C2` (stereo not drawn), with -0.93%.
For `Cc1sc2ncnc(N3CCC(C(=O)NNC(=O)c4ccc(F)cc4)CC3)c2c1C`, the activation is -3.74%.
Then `Cc1ccc2cccc(O)c2[n+]1[O-]`, with 16.2%; and `CCOc1cc(C)c(Cl)cc1S(=O)(=O)n1nnc2ccccc21`, with 6.7%; and `CC(C)NC(=O)N1Cc2cc(C(=O)NCC(F)(F)F)nc(-c3cccc(-c4cc5ccccc5o4)c3)c2[C@@H]1CCO`, with 1.14%.
Then `COc1ccc2c(C)cc3nnnn3c2c1`, with 5%; and `Cc1cc(C)nc(NC(=O)c2cccc([N+](=O)[O-])c2)c1`, with 31.6% (active); and `CCOc1ccc(/C=C/C(=O)N(CC)CC(=O)NCc2cccs2)cc1OC`, with -5.1%.
Then `Cc1ccc(C(=O)C(C)OC(=O)Cc2n[nH]c(=O)c3ccccc23)cc1C` (stereo not drawn), with -4.11%.
With `COc1cccc(C2=CC(=O)C[C@H](c3ccc(F)cc3)C2)c1OC`, the activation is 2.96%.
In the case of `COC(=O)c1cc(C(=O)OCC(=O)Nc2cc(C)on2)cc([N+](=O)[O-])c1`, the activation was 19.2%.
For the molecule `CCOc1ccccc1C1NC(=O)NC(C)=C1C(=O)OCc1ccco1` (stereo not drawn), the activation is -5.48%.
Then `COc1ccc(CCNC(=O)COC(=O)c2cc(=O)c3ccccc3o2)cc1`, with 26.3% (active); and `COC(=O)c1ccc(CNC(=O)C2CCC(=O)N(Cc3cccc(F)c3)C2)cc1` (stereo not drawn), with 2.75%; and `COc1ccccc1Nc1ncc(C(C)=O)c(C)n1`, with 2.09%.
Turning to `CC(C)Cn1c(N)c(C(=O)COC(=O)CN2C(=O)C3CC=CCC3C2=O)c(=O)n(C)c1=O` (stereo not drawn), the activation was -2.93%.
Then `O=C(Nc1ccc(F)cc1)C1CCCN(S(=O)(=O)c2ccc(-n3cnnn3)cc2)C1` (stereo not drawn), with 8%; and `Cc1cc(NS(=O)(=O)c2ccc(NC(=O)c3cccc(OC(F)F)c3)cc2)nc(C)n1`, with 3.12%.
Regarding `CC(=O)c1c(OCC(=O)N(C)C2CCCCC2)ccc2c(C)cc(=O)oc12`, the activation is 21.7% (active).
As for `CCOC(=O)c1cc(C(C)C)sc1NC(=O)COC(=O)c1nccnc1N`, the activation was 17%.
Then `COc1ccccc1-n1c(=S)[nH]c2c(sc(=S)n2-c2ccc(C)cc2C)c1=O`, with 2.71%.
Then `CN(CC(=O)NCc1ccc2c(c1)OCO2)CC(=O)Nc1ccc(F)c(F)c1F`, with -5.56%; and `CCn1c(SCC(=O)Nc2cc(C)ccc2C)nnc1-c1cnccn1`, with 35.7% (active); and `O=C(CCS(=O)(=O)c1ccccc1)NC1CCCC1`, with 2.49%.
In the case of `Cc1csc(SCC(=O)N(c2ccccc2)C(C)C)n1`, the activation was 1.05%.
`Cc1cccc(C)c1-n1nnnc1C1(C)CCC(=O)N1CCOc1ccccc1` (stereo not drawn): the activation was 6%.
Then `CCN(CC)c1ccc(C(=O)OCC(=O)c2ccco2)cc1`, with -1.72%.

Values taken from PubChem BioAssay AID624126 (The Scripps Research Institute Molecular Screening Center, 2012).
